# Data from PubChem BioAssay AID652208 (Broad Institute, 2013).
# Potency and affinity values are given separately. The source made the active and inactive calls.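 Rule for the calls: active = Loss of cell signal with fitted half-effect dose at or below twice the top valid tested dose; inconclusive = Poor fit, or flat fit from -70 to -30 percent; inactive = Half-effect above limit, rising signal, or flat within 30 percent.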
# Test: viability loss in HEK293T cells – cell-based, cherry-picks, cytotoxicity control for HIV Vif inhibitor project, dose response (AID 652208)
# Conditions: CellTiter-Glo luminescence, 24 h; series mostly up to 26 µM
row,Structure (SMILES),outcome
1,Cc1ccc(-n2c(SCC(=O)Nc3ccc4c(c3)OCO4)nnc2-c2cccs2)cc1,inactive
2,COc1ccc(CN2C3CCC2CC(NC(=O)c2cc(OC)c(OC)c(OC)c2)C3)cc1 (stereo not drawn),inactive
3,N#Cc1c2ccc(OCC(N)=O)cc2n2ccccc12,inactive
4,O=C(c1cc(Cl)c(=O)n(Cc2ccccc2)c1)N1CCOCC1,inactive
5,COc1ccc(S(=O)(=O)N2c3cc(Cl)ccc3Oc3nc4ccccc4nc32)cc1,inactive
6,O=C(CCCCn1ccc(=O)[nH]c1=O)Nc1ccc(O)c(C(=O)O)c1,inactive
7,COc1ccc(CCNC(=O)[C@@H](NC(N)=O)C(C)C)cc1,inactive
8,C/C=C/c1ccc(OCCNCc2ccccc2)c(OC)c1,inactive
9,N#CC(C(=O)NCCc1ccccc1)c1nc2ccccc2nc1N1CCOCC1 (stereo not drawn),inactive
10,COc1c(Br)cc(Br)cc1/C=C1/C(=O)N=C(N)N1C,inactive
11,CC(=O)Nc1cc(NC(=O)C2C3C=CC(C3)C2C(=O)O)ccc1Cl (stereo not drawn),inactive
12,Cc1nnc(NC(=O)Cn2nc(C)c3ccccc3c2=O)s1,inactive
13,COc1ccc(-c2ccc3c(N)c(C(=O)c4ccc(OC)c(OC)c4)sc3n2)cc1,inactive
14,CCC(=O)Nc1ccc(-c2cc3ccccc3oc2=O)cc1,inactive
15,COc1ccc(NC(=O)C2(C)Cc3c(-c4cccc(NC(C)=O)c4)ccnc3O2)cn1 (stereo not drawn),inactive
16,O=C(CCCn1c(=S)[nH]c2ccccc2c1=O)N1CCN(c2cccc(Cl)c2)CC1,inactive
17,COc1ccc(OC)c(NC(=O)c2cc3ccccc3cc2OC)c1,inactive
18,O=C(c1ccc(Cl)c(Cl)c1)N(Cc1ccco1)c1ccc(O)cc1,inactive
19,CN1CCN(C(=S)c2ccc(OCC(=O)Nc3cccc(C(F)(F)F)c3)cc2)CC1,inactive

row,Structure (SMILES),outcome
1,O=C(Nc1cccc(-c2cc3ccccc3oc2=O)c1)c1ccc(Br)o1,inactive
2,Cc1cc(/C=C2\NC(=S)N(C)C2=O)ccc1N1CCCC1,inactive
3,COc1ccc(CC(=O)Nc2ccc(-c3noc(-c4cc(OC)c(OC)c(OC)c4)n3)cc2)cc1,inactive
4,CN(C)c1ccc(/C=C/C(=O)c2ccc3c(c2)OCO3)cc1,inactive
5,CCOc1nc(N2CCCCC2)nc(-n2cc(-c3ccccc3)nn2)n1,inactive
6,O=C(CCCOc1ccc(Br)cc1)NNC(=O)c1ccncc1,inactive
7,CN(Cc1ccccc1)C(=O)CCC1CCN(C(=O)c2ccco2)CC1,inactive
8,CCOC(=O)C1CCCN1C(=O)C1(NC(C)=O)CCCC1 (stereo not drawn),inactive
9,COc1cc(-c2cc(=O)c3c(O)c(OC)c(OC)cc3o2)cc(OC)c1O,inactive
10,Cc1cccc2cc(COC(=O)c3ccco3)c(=O)[nH]c12,inactive
11,CCN(CC)c1ccc2cc(C(N)=O)c(=O)oc2c1,inactive
12,Cc1cc(C)c(S(=O)(=O)N2CCN(S(=O)(=O)N3CCOCC3)CC2)c(C)c1,inactive
13,C=CCN1C(=O)/C(=C/c2ccc(-c3ccc(F)cc3)o2)SC1=S,inactive
14,Cc1ccc(-n2nnc3c(=O)n(CC(=O)OCc4ccccc4)cnc32)cc1,inactive
15,CC(C)CN(C(=O)COC(=O)CSc1ccccc1)c1c(N)n(Cc2ccccc2)c(=O)[nH]c1=O,inactive
16,CCOC(=O)C1=C(C)NC(=O)NC1,inactive
17,C=CCn1c(O)c(C2=c3ccccc3=NC2=O)s/c1=N/c1nccs1,inactive
18,CCOC(=O)Cc1csc(NC(=O)CSc2nnnn2-c2ccc(CC)cc2)n1,inactive
19,Cc1nn(C)cc1CN(C)Cc1ccc(OCC(O)CN2CCCCC2)cc1 (stereo not drawn),inactive
